Bioassay records as filed in PubChem BioAssay.
KB-V1 cytotox – KB-V1 MDR subline cytotoxicity; KB-V1 MDR cells viability, CellTiter-Glo, 72 h; Potency, µM (top dose mostly 46.1 µM), most hits filed as cytotoxic; 400,000 compounds, 3.4% hits; AID 1347076; also: nearly all actives have a fitted effect of over 60% in size
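KB-V1 MDR subline cells in DMEM (phenol-red free, 10% FBS) exposed to compounds in qHTS concentration series for 72 h at 37 degrees C. Viability read by CellTiter-Glo luminescence; concentration-effect curves fitted after normalization and correction.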
Giardia kill – Giardia lamblia killing; Giardia lamblia trophozoite viability; activity change, % at 7.66 µM, hits read low; 340,000 compounds, 0.15% hits; in the data active = activity change below about -80%; inconclusive = between about -30% and that limit;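 also: parasites exposed to compound for two days anaerobically before the ATP read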
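Luminescent ATP signal served as the viability read-out, measured 15-30 min after adding ATP detection reagent to trophozoites that had been incubated with compounds for 48 hrs at 37 deg C anaerobically at 100 cells/well.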
A549 viability – counter-screen for Nrf2 inhibitors: cytotoxicity in A549 cells; A549 ARE-Fluc cells, CellTiter-Fluor viability, 18-24 h; Potency, µM (highest dose often 46 µM), actives largely listed as inhibitors; 390,000 compounds, 0.16% hits; AID 504648
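A549 ARE-Fluc cells in 5% FBS OPTI-MEM, 5000 cells/well, rested 2 h then exposed to compounds in concentration-response for 18-24 h at 37 °C. Viability by CellTiter-Fluor fluorescence (Ex 405/Em 525) after 30 min; luciferase luminescence (BugLite, 15 min, RT) read afterwards.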
PI4K2A inh – blocks human PI4K2A kinase activity; purified PI4K2A, ADP-Glo luminescence, 1 h; active compounds read low; activity change, negative = inhibition, % at 76.9 µM; 420,000 compounds, 0.13% hits; AID 1346378; in the data active = activity change below about -50%; inconclusive = mostly about -30% to -49%
Target sequence (Q9BTU6 whole entry, looked up): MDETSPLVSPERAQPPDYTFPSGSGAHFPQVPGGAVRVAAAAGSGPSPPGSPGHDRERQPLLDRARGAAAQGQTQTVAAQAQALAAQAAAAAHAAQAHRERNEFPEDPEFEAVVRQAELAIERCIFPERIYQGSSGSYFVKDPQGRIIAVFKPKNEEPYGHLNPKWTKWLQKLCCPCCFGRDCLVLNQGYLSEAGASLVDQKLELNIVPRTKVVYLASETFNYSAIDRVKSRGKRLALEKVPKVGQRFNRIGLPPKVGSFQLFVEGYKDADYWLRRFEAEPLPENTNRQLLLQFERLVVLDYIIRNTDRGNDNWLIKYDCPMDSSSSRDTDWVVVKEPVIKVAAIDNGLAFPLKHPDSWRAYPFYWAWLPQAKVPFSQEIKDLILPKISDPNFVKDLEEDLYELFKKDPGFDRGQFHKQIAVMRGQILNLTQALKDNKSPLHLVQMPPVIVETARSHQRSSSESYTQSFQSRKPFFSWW
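ADP-Glo luminescence measured ADP generated by PI4K2A enzyme (4 ug/mL before mixing) with 1.2 mM PI substrate (pre-mix) and 300 microM ATP (pre-mix). Tris pH7.5 buffer with MgCl2, Triton X-100; 1 h reaction at ambient temperature.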
KB-3-1 cytotox – kills parental KB-3-1 adenocarcinoma cells | Potency, µM (series often up to 46.1 µM), actives largely listed as cytotoxic | KB-3-1 viability, CellTiter-Glo ATP luminescence, 72 h | 400,000 compounds, 1.4% hits; also: nearly all actives have a fitted effect of over 60% in size
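Multi-concentration cytotoxicity screen in KB-3-1 cells grown in DMEM lacking phenol red with 10% FBS. After 72 h at 37 °C with compound, ATP-dependent luminescence was recorded.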
Nrf2 inh – blocks Nrf2 signaling; A549 ARE-Fluc reporter, luciferase luminescence, 18-24 h; Potency, µM (top dose mostly 46 µM), usual class: inhibitors; 360,000 compounds, 2.1% hits; also: nearly all actives have a fitted effect of over 60% in size
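In this cell-based qHTS, ARE-driven firefly luciferase in A549 cells reports Nrf2 activity; the luminescent signal after BugLite lysis is the measured value, with a prior CellTiter-Fluor read for cell health.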
Each line names hits and unclear results; the compound was inactive in the other large screens. Rows were chosen to be rich in hits. Some 5.7% of all compounds tested hit in one or more screens of this group. Unless noted, calls follow the shape of the dose curve; as a rule, active = well fitted curve in the direction sought with a large enough effect; inconclusive = small, poorly fitted or top-dose-only effect, or another doubt; inactive = no such curve, though single readings can be large; an effect the other way counts as inactive or inconclusive.

CC1Cc2cc(S(=O)(=O)N3CCN(c4cccc(Cl)c4)CC3)ccc2N1C(=O)C1CC1 (stereo not given)	Nrf2 inh inconclusive
COc1cc(-c2nnc(-c3ccco3)o2)ccc1OCc1ccccc1	KB-V1 cytotox 4.1µM, KB-3-1 cytotox inconclusive
CC(=O)Nc1ccc(NC2=C/C(=N/S(=O)(=O)c3cccs3)c3ccccc3C2=O)cc1	KB-3-1 cytotox 20.6µM
COc1ccc(NC(=O)N(C2CCCCC2)C(C)c2ccco2)c(OC)c1 (stereo not given)	KB-V1 cytotox inconclusive, Nrf2 inh inconclusive
COc1ccc(NC(=S)NC2CCCCC2)c(OC)c1	KB-3-1 cytotox inconclusive
NC(=O)C1CCN(c2nc(-c3ccc(OCc4ccccc4)cc3)cs2)CC1	none (no result: KB-V1 cytotox, Giardia kill, A549 viability, KB-3-1 cytotox, Nrf2 inh)
COc1ccc(-n2c(C)nc3c(cnn3-c3ccc(Cl)cc3)c2=O)cc1	KB-3-1 cytotox inconclusive, Nrf2 inh inconclusive
COc1ccccc1N/C(N)=N/c1nc(CSc2ccc(C)cc2)cc(=O)[nH]1	Nrf2 inh 21µM
O=C(Nc1ccccc1N1CCOCC1)C1CCN(S(=O)(=O)c2ccccc2F)CC1	KB-V1 cytotox 8.2µM
CC(=O)Nc1ccc(-c2ccnc3c2CC(C)(C(=O)Nc2ccc4c(c2)OCO4)O3)cc1 (stereo not given)	KB-3-1 cytotox 18µM (no result: Giardia kill, A549 viability, Nrf2 inh)
CCOC(=O)CCN(c1ccccc1)S(=O)(=O)c1cc(-c2cc(C)no2)ccc1C	Nrf2 inh inconclusive (no result: KB-V1 cytotox, Giardia kill, KB-3-1 cytotox)
c1cc[n+](CCCC[n+]2ccccc2)cc1	none
O/N=C(/CBr)c1ccc2ccccc2c1	none (no result: Giardia kill, A549 viability, PI4K2A inh, Nrf2 inh)
Cc1ccc(-n2c(C)nc3c(cnn3-c3ccccc3)c2=O)cc1	KB-V1 cytotox 16µM, KB-3-1 cytotox inconclusive (no result: Giardia kill, Nrf2 inh)
Cc1ccc(S(=O)(=O)Nc2ccc(NC(=O)Nc3cccc(C(F)(F)F)c3)cc2)cc1	KB-V1 cytotox inconclusive, A549 viability inconclusive, KB-3-1 cytotox inconclusive, Nrf2 inh 18µM
O=C1CCCc2cc3c(cc21)CC1(C3)Cc2cc3c(cc2C1)C(=O)CCC3	KB-3-1 cytotox 6.5µM, Nrf2 inh inconclusive
COc1ccc(C(=O)NNC(=S)NC(=O)c2cc(-c3ccccc3)nc3ccccc23)cc1	A549 viability inconclusive, KB-3-1 cytotox inconclusive, Nrf2 inh 18µM
CCOC(=O)C(Sc1nnc2c3ccccc3n(CC)c2n1)C(=O)OCC	KB-V1 cytotox 13µM, A549 viability inconclusive, KB-3-1 cytotox inconclusive (no result: Nrf2 inh)
CC1CC(NC(=O)c2c(O)nc3ccccn3c2=O)CC(C)(C)C1 (stereo not given)	KB-V1 cytotox 21µM
COc1ccc(Cn2c(CO)cnc2SCc2ccc(C)cc2)cc1	none (no result: Giardia kill, Nrf2 inh)
COc1ccc(-n2nnnc2SCC(=O)NCCc2ccc(OC)c(OC)c2)cc1	KB-V1 cytotox 8.2µM, Nrf2 inh inconclusive
COc1cccc2cc(C(=O)N3CC(C)OC(C)C3)c(=O)oc12 (stereo not given)	none
CCCCCCCCN1[C@@H](CC(=O)O)c2ccc(/C=C/C(=O)O)cc2S1(=O)=O	none (no result: Giardia kill, A549 viability, PI4K2A inh, Nrf2 inh)
COc1ccc(-c2nnn(CC(=O)N(CC(=O)NC3CCCC3)Cc3cccs3)n2)cc1OC	KB-V1 cytotox 12µM (no result: Nrf2 inh)
Cc1ccc(-c2nnc3sc(C4COc5ccccc5O4)nn23)cc1 (stereo not given)	none (no result: Nrf2 inh)
CC(C)CC(=O)NN(C)c1nc(-c2ccccc2)nnc1C(F)(F)F	none
O=C(c1ccccc1-c1ccccc1)N1CCN(c2ccccn2)CC1	KB-V1 cytotox 2.6µM, KB-3-1 cytotox 2.6µM, Nrf2 inh inconclusive
Clc1ccccc1-c1nnc2sc(C3COc4ccccc4O3)nn12 (stereo not given)	KB-V1 cytotox 16µM (no result: Nrf2 inh)
COc1ccc(-c2cnc(N3CCC(C(N)=O)CC3)s2)cc1OC	none (no result: Giardia kill, A549 viability, PI4K2A inh, Nrf2 inh)
COc1ccc(OC)c(/C=C/C(=O)N2CCN(S(=O)(=O)c3ccc(C)cc3C)CC2)c1	KB-V1 cytotox 3.66µM, KB-3-1 cytotox inconclusive, Nrf2 inh inconclusive
CCN(CC)C(=O)[C@H]1C[C@H](CC(=O)NCc2cccc(C(F)(F)F)c2)C(=O)N2CCc3c([nH]c4cc(-c5ccco5)ccc34)[C@]12C	KB-V1 cytotox inconclusive, A549 viability inconclusive, KB-3-1 cytotox 15µM, Nrf2 inh 18µM
